Experimental findings from PubChem BioAssay AID602192 (The Scripps Research Institute Molecular Screening Center, 2012) are described below.

The whole screen tested about 2,400 compounds, of which about 750 (31%) were called active. Only a sample is shown. A number with no mark means an inactive call.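 Rule for the calls: active = mean activation across replicates above the hit cutoff set in the earlier primary screen (cut at about 8% in these data); inactive = the rest.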

Sequence of Melanocortin receptor 4 (Homo sapiens) (P32245 whole entry, looked up): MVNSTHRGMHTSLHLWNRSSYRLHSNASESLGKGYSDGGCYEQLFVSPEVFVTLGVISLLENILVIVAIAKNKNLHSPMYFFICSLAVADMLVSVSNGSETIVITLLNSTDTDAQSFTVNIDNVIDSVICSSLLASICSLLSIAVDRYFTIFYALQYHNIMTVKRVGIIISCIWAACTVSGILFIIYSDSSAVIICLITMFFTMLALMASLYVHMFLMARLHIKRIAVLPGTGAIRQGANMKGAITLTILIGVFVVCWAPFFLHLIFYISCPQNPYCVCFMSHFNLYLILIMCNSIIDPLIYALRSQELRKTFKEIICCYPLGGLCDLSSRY

This test has as its target Melanocortin receptor 4 (Homo sapiens) (UniProt P32245). Description: MC4R beta-arrestin agonists, retest, confirmation, cell-based, luminescence, U2OS (AID 602192). The settings on record: U2OS MC4R beta-arrestin recruitment, at 8.9 µM, hits give high values, scaled DMSO 0%, Melanotan II 100%.
With `COc1ccc(Nc2ncnc3sc(-c4ccccc4)cc23)c(OC)c1`, the activation was 5.2%.

With `COc1ccc(C)c(Cn2c(-c3nonc3N)nc3ccccc32)c1`, the activation is -0.25%.

For the molecule `CCCOc1ccc(C(=O)C(CCC(CNCC)C(=O)c2ccc(OCCC)cc2)CNCC)cc1` (configuration not stated), the activation is 47% (active).

Take `COc1cc(NC(=O)c2cncc(-c3ccc(C#N)cc3)c2)cc(C(=O)Nc2cccc(C(F)(F)F)c2)c1`: the activation is 2.95%.

As to `COc1ccccc1-c1cc(NC(C)=O)c2ncc(-c3ccc(F)cc3)n2c1`, the activation is 15.2% (active).

Consider `Cc1ccc(-c2csc(SCC(=O)Nc3cc(C)on3)n2)cc1`, for which the activation is 3.04%.

For the molecule `Cc1csc(NC(=O)c2ccc(-c3ccc(Cl)cc3Cl)o2)n1`, the activation is 9.09% (active).

Consider `COc1cccc2sc(N(CCCN(C)C)C(=O)C(c3ccccc3)c3ccccc3)nc12`, for which the activation is 19.5% (active).

Turning to `COc1ccc(Nc2oc(-c3ccccc3Cl)nc2C#N)cc1`, the activation is 6.82%.

For `CSc1ccc(S(=O)(=O)NCc2ccc(Cl)cc2)cc1`, the activation is 1.19%.

With `CC(=O)Nc1ccc(-c2csc(NC(=O)Nc3ccccc3)n2)cc1`, the activation was 26.9% (active).

Take `O=C(NC(=S)Nc1cccc2c(O)cccc12)c1cccc(Br)c1`: the activation was 14.4% (active).

Consider `O=C(NC1CCCCCC1)c1cccnc1Sc1ccc(Cl)cc1`, for which the activation is 0.48%.

As for `CCOC(=O)c1[nH]c2c(c1-c1ccccc1)C(=O)CC(c1ccc(Cl)cc1)C2` (configuration not stated), the activation was 2.82%.

For the molecule `CCn1c(SCC(=O)Nc2cccc(F)c2)nnc1-c1cc2cc(Br)ccc2o1`, the activation was 2.27%.

As to `COc1cccc(CNCCc2c[nH]c3ccccc23)c1OCc1ccccc1F`, the activation was 32% (active).

With `Cc1cc(C)cc(C(=O)OCC(=O)NCCNC(=O)COC(=O)c2cc(C)cc(C)c2)c1`, the activation was 0.95%.

On to `COCCNc1nc(Nc2ccccc2Cl)c2sc(-c3ccccc3)cc2n1`, for which the activation is 11.8% (active).

`COc1cccc(NC(=S)NC(=O)c2c(Cl)c(C)nn2C)c1`: the activation was 0.75%.

Take `O=C(CCCCCn1c(=S)[nH]c2cc3c(cc2c1=O)OCO3)N1CCN(c2ccc(F)cc2)CC1`: the activation was 5.47%.

`COc1ccc(OCC(=O)Nc2ccc(N3CCC(C)CC3)cc2)cc1`: the activation was 2.6%.

Turning to `CC(C)Oc1c(Br)cc(Br)cc1/C=N/NC(N)=S`, the activation was 13.3% (active).

Take `Cc1ccc(Nc2nnc(SCC(=O)c3cc4ccccc4o3)s2)cc1C`: the activation was 1.84%.

Turning to `O=C(Cn1cnc2c(nnn2-c2ccccc2)c1=O)N1CCC(Cc2ccccc2)CC1`, the activation was 5%.

Take `Clc1ccc(Nc2ncnc3c2nnn3Cc2ccccc2)cc1`: the activation was -0.43%.

Turning to `COCCN(CCOC)S(=O)(=O)c1ccc(C(=O)Nc2nc3c(s2)CCc2ccccc2-3)cc1`, the activation is 0.54%.

As to `NC(N)=Nc1nc(-c2ccccc2)c2cc(Cl)ccc2n1`, the activation is 19.8% (active).

For `Cc1ccc([C@H]2C[C@H](O)[C@@H](n3cc(COC(=O)c4ccccc4)nn3)CN2C(=O)C2CCCCC2)cc1`, the activation is 1.84%.

In the case of `Cc1ccsc1/C=N/Nc1ccc(Cl)nn1`, the activation was 2.12%.

Regarding `COc1ccc2nc(NC(=O)c3ccc(Br)s3)sc2c1`, the activation was 5.97%.

With `O=C(NC(c1ccc(-c2ccccc2)cc1)c1cnccn1)C1CCN(CCOc2ccc(Cl)cc2Cl)CC1` (configuration not stated), the activation is 7.32%.

In the case of `O=C(Nc1nc(-c2ccc(-c3ccccc3)cc2)cs1)c1cnccn1`, the activation was 10.5% (active).

Regarding `CCN(CC)C(=O)Oc1ccc(Br)cc1C(=O)Nc1ccc(F)c(Cl)c1`, the activation was -3.02%.

On to `CCCCCCCCCCOC(=O)Cn1c(COc2cccc(OC)c2)[n+](C)c2ccccc21`, for which the activation is 21.6% (active).

For the molecule `O=C(Nc1sc2c(c1-c1nc3ccccc3[nH]1)CCCC2)C1CC1`, the activation is 6.22%.

For the molecule `CC(=O)c1sc(NC(=O)CCCOc2ccccc2C)nc1C`, the activation is 5.8%.

Turning to `COc1cccc(-c2cnc3c(NC(C)=O)cc(-c4cc(F)ccc4OC)cn23)c1`, the activation is 27.2% (active).

On to `CCOC(=O)c1c(-c2ccc(C)cc2C)csc1NC(=O)CSc1nnnn1C`, for which the activation was -1.45%.

For `Cc1nn2cc(-c3ccc(Cl)cc3)cnc2c1Br`, the activation was -1.24%.

For the molecule `CCN(CC)S(=O)(=O)c1ccc(C)c(NC(=O)COc2ccc(Br)cc2Cl)c1`, the activation is 12.9% (active).

For the molecule `Cc1ccc(Sc2ccc(NC(=O)c3ccc(F)cc3)cc2C#N)cc1`, the activation was 2.18%.

As to `CCN(CC)c1ccc(C(=O)N/N=C/c2ccc(N3CCOCC3)cc2)cc1`, the activation is 3.23%.

For the molecule `COc1ccc(-c2cc(NC=O)c3ncc(-c4ccccc4)n3c2)cc1OC`, the activation is 17.6% (active).

Consider `Cc1ccc(C(=O)Nc2ccc(NC(=O)c3cccs3)cc2)c(C)c1`, for which the activation is 2.47%.

Consider `C=CCn1c(SCC(=O)c2ccc(Br)cc2)nnc1C(C)NC(=O)Cc1ccc(OC)cc1` (configuration not stated), for which the activation is 3.84%.

For `CCc1ccc(Nc2ncc3c(n2)CC(c2ccco2)CC3=O)cc1` (configuration not stated), the activation was 0.77%.

Consider `Cc1cc(OCc2cc(C(=O)NCc3cc(C(C)C)no3)no2)cc(C)c1Cl`, for which the activation was -1.7%.

As to `COc1c(Cl)cc(C(=O)Nc2ccc(Cl)cn2)cc1Cl`, the activation was 2.15%.

For the molecule `O=C(N/N=C/c1ccc(OC(=O)c2ccccc2Cl)cc1)c1ccc(O)cc1`, the activation was 10.9% (active).

For `Cc1ccc(NC(=O)Nc2ccccc2)c(Br)c1`, the activation is 3.05%.

For `Cc1ccc2nc(-c3ccncc3)cc(C(=O)Nc3ccc(OC(F)F)cc3)c2c1`, the activation was 1.63%.

As to `COc1ccc(C(=O)c2oc3ccc(Br)cc3c2NC(C)=O)cc1`, the activation was 1.93%.

For the molecule `Cc1ccccc1NC(=O)c1ccc(COc2ccc3c(C)cc(=O)oc3c2)cc1`, the activation is 28.2% (active).

For `COc1ccc(C(=O)n2nc(-c3ccc(C)cc3)nc2N)cc1OC`, the activation is 0.77%.

Consider `S=C(NCCCc1cnc[nH]1)NCCCN(Cc1ccc(Cl)c(Cl)c1)c1ccc(Br)cn1`, for which the activation was 12.9% (active).

Turning to `CC(C)c1ccc2c(c1)c(SC(C)(C)C)c(CC(C)(C)C(=O)O)n2Cc1ccc(Cl)cc1`, the activation was 6.79%.

For the molecule `Cc1cccc(C)c1OC(=O)CSc1nnc(-c2ccccc2)o1`, the activation was 2.94%.

In the case of `CN(C)CCNC(=O)c1cccc(-c2cnc3c(NC=O)cc(-c4cccc(C(F)(F)F)c4)cn23)c1`, the activation was 20.8% (active).

On to `COc1ccc(S(=O)(=O)N/N=C\c2ccc(OC)c(COc3ccc(C)cc3[N+](=O)[O-])c2)cc1`, for which the activation was 1.84%.

`Cc1cccc(NC(=O)Nc2cccc(Oc3c(F)c(F)c(F)c(F)c3F)c2)c1`: the activation was -1.61%.

In the case of `O=C(CCCN1C(=O)/C(=C/c2cccs2)SC1=S)Nc1ccc(O)cc1`, the activation was 11.8% (active).

For the molecule `COc1cccc(CNC(=O)c2nnn(CC(=O)Nc3cc(Cl)ccc3C)c2N)c1`, the activation was 2.75%.

For the molecule `COc1ccc(/C=N/NC(=O)Nc2ccc3nsnc3c2)c(OC)c1`, the activation was -0.12%.

`CCOc1ccc(/C=C/C(=O)OCC(=O)c2ccccc2OC)cc1OC`: the activation is 4.4%.

`CSc1ccc(/C=N\NC(=O)COc2ccc(Cl)cc2Br)cc1`: the activation was 4.69%.

Consider `CCCCN1CC(C)(C)[C@H](CC(=O)Nc2ccc(Br)cc2)C1=O`, for which the activation was 1.84%.

On to `Cc1c(-c2ccccc2)n[nH]c1C(=O)N=Nc1c(O)[nH]c2ccccc12`, for which the activation was 3.31%.
